Data published in PubChem BioAssay (NCI).
Compounds without any hit were thinned out: in the full panel of roughly 83,000, 20% have a hit.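 Assay: single dose, 48 h. Readout: percent growth (0 = no net growth; negative = cell death). Active: <10.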 Unmarked numbers belong to inactive results. Calls of active or inactive are those of the source.

What was measured:
Assay in all cases: NCI-60 one-dose screen, 48 h (100 = growth as untreated, 0 = no growth, -100 = all killed)
Settings in all cases: 10 µM unless noted
SR leukemia = tested on: SR leukemia
RPMI-8226 leukemia = tested on: RPMI-8226 leukemia
OVCAR-8 ovarian = tested on: OVCAR-8 ovarian
OVCAR-5 ovarian = tested on: OVCAR-5 ovarian
OVCAR-4 ovarian = tested on: OVCAR-4 ovarian
SK-OV-3 ovarian = tested on: SK-OV-3 ovarian
IGROV1 ovarian = tested on: IGROV1 ovarian
OVCAR-3 ovarian = tested on: OVCAR-3 ovarian
HS 578T breast = tested on: HS 578T breast
NCI/ADR-RES ovarian = tested on: NCI/ADR-RES ovarian

`Cc1ccc2c(c1)=C/C(=C\c1cc(-c3ccccc3)[nH]c1O)C(=O)N=2` was tested, and the growth (SR leukemia) was 14.1%, the growth (RPMI-8226 leukemia) was 33.8% and the growth (OVCAR-8 ovarian) was 50.6%. For the same compound, the growth (OVCAR-5 ovarian) was 78.9%, the growth (OVCAR-4 ovarian) was 59.7% and the growth (SK-OV-3 ovarian) was 65.7%. For the same compound, the growth (IGROV1 ovarian) was 40.7%, the growth (OVCAR-3 ovarian) was 16.1% and the growth (HS 578T breast) was 41.9%. It also gave a growth (NCI/ADR-RES ovarian) of 43.7%.
In the case of `Cc1cc(O)cc(-c2nn(C)cc2-c2cc(N3CCOCC3)nc(-c3cccnc3)n2)c1`, the growth (SR leukemia) is reported as 15%, the growth (RPMI-8226 leukemia) is reported as 38.2% and the growth (OVCAR-8 ovarian) is reported as 47.1%. It also gave a growth (OVCAR-5 ovarian) of 84.6%, a growth (OVCAR-4 ovarian) of 73.1% and a growth (SK-OV-3 ovarian) of 38.5%. For the same compound, the growth (IGROV1 ovarian) was 45%, the growth (OVCAR-3 ovarian) was 8.62% (active) and the growth (HS 578T breast) was 20.5%. It also gave a growth (NCI/ADR-RES ovarian) of 45.9%.
`COc1cc(/C=C/C(=O)N2CCN(C(=O)c3cc(OC)c(OC)c(OC)c3)CC2)ccc1OCCCOc1cc2c(cc1OC)C(=O)N1CCC[C@H]1C=N2` was tested, and the growth (SR leukemia) was -15.4% (active), the growth (RPMI-8226 leukemia) was 15.2% and the growth (OVCAR-8 ovarian) was 14.1%. For the same compound, the growth (OVCAR-5 ovarian) was 8.34% (active), the growth (OVCAR-4 ovarian) was 16% and the growth (SK-OV-3 ovarian) was 20.3%. For the same compound, the growth (IGROV1 ovarian) was -57.9% (active), the growth (OVCAR-3 ovarian) was -11.9% (active) and the growth (HS 578T breast) was -2.23% (active). The growth (NCI/ADR-RES ovarian) was 78.6%.
With `C=C1C(=O)O[C@H]2[C@H]1CC/C(COC(=O)NCc1ccc(Cn3c(=O)sn(-c4ccccc4)c3=O)cc1)=C\CC[C@@]1(C)O[C@@H]21` the growth (SR leukemia) was -4.67% (active), the growth (RPMI-8226 leukemia) was 1.88% (active) and the growth (OVCAR-8 ovarian) was 42%. It also gave a growth (OVCAR-5 ovarian) of 68.3%, a growth (OVCAR-4 ovarian) of 34.8% and a growth (SK-OV-3 ovarian) of 134%. The growth (IGROV1 ovarian) was -40.1% (active), the growth (OVCAR-3 ovarian) was -15.6% (active) and the growth (HS 578T breast) was 87.5%. For the same compound, the growth (NCI/ADR-RES ovarian) was 106%.
`CN(C)CCC(CCN(C)C)(C(=O)O)c1ccccc1` showed a growth (SR leukemia) of 110%, a growth (RPMI-8226 leukemia) of 99.8% and a growth (OVCAR-8 ovarian) of 102%. It also gave a growth (OVCAR-5 ovarian) of 99.2%, a growth (OVCAR-4 ovarian) of 105% and a growth (SK-OV-3 ovarian) of 102%. It also gave a growth (IGROV1 ovarian) of 93.7%, a growth (OVCAR-3 ovarian) of 113% and a growth (HS 578T breast) of 111%. For the same compound, the growth (NCI/ADR-RES ovarian) was 112%.
In the case of `CCCN(CCSSCCNc1nc(N(C)O)nc(N(C)O)n1)c1nc(N(C)O)nc(N(C)O)n1`, the growth (SR leukemia) is reported as 129%, the growth (RPMI-8226 leukemia) is reported as 42.6% and the growth (OVCAR-8 ovarian) is reported as 70.9%. It also gave a growth (OVCAR-5 ovarian) of 58%, a growth (OVCAR-4 ovarian) of 55% and a growth (SK-OV-3 ovarian) of 57.1%. It also gave a growth (IGROV1 ovarian) of 83%, a growth (OVCAR-3 ovarian) of 51.6% and a growth (HS 578T breast) of 131%. For the same compound, the growth (NCI/ADR-RES ovarian) was 85.1%.
For `COC1C(O)CC(OC2CC(OC3CC(O[C@@H]4C(=O)c5c(cc6cc(OC7CC(OC8CC(O)C(O)C(C)O8)C(O)C(C)O7)c(C)c(O)c6c5O)CC4[C@H](OC)[C@@H](O)C(C)=O)OC(C)C3O)OC(C)C2O)OC1C` (stereo not given in full), the growth (SR leukemia) was 4.82% (active), the growth (RPMI-8226 leukemia) was 7.39% (active) and the growth (OVCAR-8 ovarian) was 8.72% (active). It also gave a growth (OVCAR-5 ovarian) of 12%, a growth (OVCAR-4 ovarian) of 16.9% and a growth (SK-OV-3 ovarian) of 22.2%. The growth (IGROV1 ovarian) was 17.4%, the growth (OVCAR-3 ovarian) was 5.36% (active) and the growth (HS 578T breast) was 21.7%. It also gave a growth (NCI/ADR-RES ovarian) of 68.8%.
With `O=C(CN1C(=O)S/C(=C\C(Cl)=C\c2ccccc2)C1=O)NC1CCS(=O)(=O)C1` (stereo not given) the growth (SR leukemia) was 14.2%, the growth (RPMI-8226 leukemia) was 21.7% and the growth (OVCAR-8 ovarian) was 47.1%. It also gave a growth (OVCAR-5 ovarian) of 110%, a growth (OVCAR-4 ovarian) of 78.7% and a growth (SK-OV-3 ovarian) of 106%. For the same compound, the growth (IGROV1 ovarian) was 41.3%, the growth (OVCAR-3 ovarian) was 19.4% and the growth (HS 578T breast) was 87.4%. It also gave a growth (NCI/ADR-RES ovarian) of 84%.
`CCOC(=O)C1=C(CCl)N(C)C(=O)NC1c1ccc2c(c1)OCO2` (stereo not given) was tested, and the growth (SR leukemia) was 19.8%, the growth (RPMI-8226 leukemia) was 12.3% and the growth (OVCAR-8 ovarian) was 44.9%. For the same compound, the growth (OVCAR-5 ovarian) was 76.9%, the growth (OVCAR-4 ovarian) was 55.9% and the growth (SK-OV-3 ovarian) was 93.7%. It also gave a growth (IGROV1 ovarian) of 74.6%, a growth (OVCAR-3 ovarian) of 25.2% and a growth (HS 578T breast) of 50%. It also gave a growth (NCI/ADR-RES ovarian) of 72%.
`NC(=O)c1ccccc1OCC(=O)Nc1ccc(Cl)c(Cl)c1` gave a growth (SR leukemia) of 71.4%, a growth (RPMI-8226 leukemia) of 66.5% and a growth (OVCAR-8 ovarian) of 91.9%. It also gave a growth (OVCAR-5 ovarian) of 119%, a growth (OVCAR-4 ovarian) of 96.5% and a growth (SK-OV-3 ovarian) of 96.9%. For the same compound, the growth (IGROV1 ovarian) was 84.2%, the growth (OVCAR-3 ovarian) was 95.4% and the growth (HS 578T breast) was 98.7%. For the same compound, the growth (NCI/ADR-RES ovarian) was 107%.
In the case of `COCCn1cc(-c2nc(-c3c[nH]c4ncccc34)cs2)c2ccccc21`, the growth (SR leukemia) is reported as 18.4%, the growth (RPMI-8226 leukemia) is reported as 43.3% and the growth (OVCAR-8 ovarian) is reported as 81%. The growth (OVCAR-5 ovarian) was 43.7%, the growth (OVCAR-4 ovarian) was 15.2% and the growth (SK-OV-3 ovarian) was 54.8%. It also gave a growth (IGROV1 ovarian) of 36%, a growth (OVCAR-3 ovarian) of 13.6% and a growth (HS 578T breast) of 47.4%. It also gave a growth (NCI/ADR-RES ovarian) of 69.1%.
With `O=C(Nc1ccc(Oc2cccc(Cl)c2)c(Cl)c1)c1cccnn1` the growth (SR leukemia) was 87%, the growth (RPMI-8226 leukemia) was 71.1% and the growth (OVCAR-8 ovarian) was 91.7%. For the same compound, the growth (OVCAR-5 ovarian) was 91.1%, the growth (OVCAR-4 ovarian) was 68.6% and the growth (SK-OV-3 ovarian) was 102%. For the same compound, the growth (IGROV1 ovarian) was 91.4%, the growth (OVCAR-3 ovarian) was 85.6% and the growth (HS 578T breast) was 106%. The growth (NCI/ADR-RES ovarian) was 85%.
Compound `COc1ccc(-c2nc(SCC(=O)Nc3nc4ccc(C)cc4s3)[nH]c(=O)c2C#N)cc1OC` has a growth (SR leukemia) of 75.2%, a growth (RPMI-8226 leukemia) of 110% and a growth (OVCAR-8 ovarian) of 101%. It also gave a growth (OVCAR-5 ovarian) of 111%, a growth (OVCAR-4 ovarian) of 105% and a growth (SK-OV-3 ovarian) of 74.2%. The growth (IGROV1 ovarian) was 95.9%, the growth (OVCAR-3 ovarian) was 112% and the growth (HS 578T breast) was 87.4%. For the same compound, the growth (NCI/ADR-RES ovarian) was 98.3%.
For `C#CCOc1cccc(Nc2ncnc3cc(NC(=O)CCl)ccc23)c1`, the growth (SR leukemia) was -47.7% (active), the growth (RPMI-8226 leukemia) was -43.9% (active) and the growth (OVCAR-8 ovarian) was -30.2% (active). The growth (OVCAR-5 ovarian) was -73% (active), the growth (OVCAR-4 ovarian) was -41% (active) and the growth (SK-OV-3 ovarian) was -55.8% (active). For the same compound, the growth (IGROV1 ovarian) was -64.6% (active), the growth (OVCAR-3 ovarian) was -76.7% (active) and the growth (HS 578T breast) was -1.12% (active). The growth (NCI/ADR-RES ovarian) was -21.9% (active).
